The values below come from the supplement of paper PMC11732987, “Enantioselective OTUD7B fragment discovery through chemoproteomics screening and high-throughput optimisation” (Communications Chemistry, 2025).

What all share (assay): log2 ratio of Biotin-Ahx-Ub-VS probe labelling (fragment/DMSO); higher = less target engagement (more negative = stronger competition), active = hit call of the paper (q ≤ 0.05, log2 ratio ≤ -1)
Common to all, as to conditions: compound concentration: 200 uM; treatment time: 3 h

For one assay, the target named is T1, OTUD6B (UniProt Q8N6M0).
T1 sequence (whole entry): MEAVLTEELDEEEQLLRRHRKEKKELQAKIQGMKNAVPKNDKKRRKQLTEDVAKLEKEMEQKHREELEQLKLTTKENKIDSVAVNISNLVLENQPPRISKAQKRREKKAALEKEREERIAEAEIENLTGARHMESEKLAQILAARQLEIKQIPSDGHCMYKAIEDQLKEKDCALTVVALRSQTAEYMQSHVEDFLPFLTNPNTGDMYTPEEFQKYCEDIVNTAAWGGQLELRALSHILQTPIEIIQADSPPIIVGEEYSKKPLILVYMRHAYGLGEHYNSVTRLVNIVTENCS
In short, it runs like this:
(§1)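 Labelled DUBs were enriched with NeutrAvidin, digested with LysC and trypsin, and run by diaPASEF LC-MS/MS. The labelling used Biotin-Ahx-Ub-VS at 0.5 µM final for 1 h on HEK293T lysate (495 µg per sample) previously treated in triplicate with fragment at 200 µM or vehicle for 3 h. Values are average log2 fragment/vehicle ratios by unpaired t-test on global-median-normalised Spectronaut quantities of proteins with ≥2 unique peptides.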

The next assay addresses T2, OTUD7B (UniProt Q6GQQ9).
T2 sequence (whole entry): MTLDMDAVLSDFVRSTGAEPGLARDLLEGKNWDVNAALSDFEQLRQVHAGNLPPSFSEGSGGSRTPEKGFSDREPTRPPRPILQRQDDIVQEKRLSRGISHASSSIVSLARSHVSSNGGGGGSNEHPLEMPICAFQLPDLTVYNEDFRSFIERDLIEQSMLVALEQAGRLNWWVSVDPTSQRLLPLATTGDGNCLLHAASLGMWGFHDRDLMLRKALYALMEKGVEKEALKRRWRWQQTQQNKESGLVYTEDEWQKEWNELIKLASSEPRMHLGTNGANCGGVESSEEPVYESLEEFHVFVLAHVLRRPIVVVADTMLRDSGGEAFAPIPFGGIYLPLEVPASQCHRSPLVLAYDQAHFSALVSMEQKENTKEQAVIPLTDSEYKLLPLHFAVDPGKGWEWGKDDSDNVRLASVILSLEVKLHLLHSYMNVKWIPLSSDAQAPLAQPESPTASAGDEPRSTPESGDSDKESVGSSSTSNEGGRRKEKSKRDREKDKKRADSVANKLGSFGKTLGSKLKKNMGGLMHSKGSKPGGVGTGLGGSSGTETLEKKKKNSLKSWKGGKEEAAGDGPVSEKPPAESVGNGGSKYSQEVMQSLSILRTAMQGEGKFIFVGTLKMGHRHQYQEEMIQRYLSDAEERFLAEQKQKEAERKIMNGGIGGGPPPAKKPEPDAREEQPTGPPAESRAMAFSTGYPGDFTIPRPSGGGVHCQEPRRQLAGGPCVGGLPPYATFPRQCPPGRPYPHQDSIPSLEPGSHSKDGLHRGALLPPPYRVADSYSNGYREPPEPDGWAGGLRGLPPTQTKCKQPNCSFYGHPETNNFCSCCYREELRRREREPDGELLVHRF
In short, it runs like this: as §1

The next assay deals with PRPF8 (UniProt Q6P2Q9). In short, it runs like this:
as §1

Another assay addresses T3, PSMD7 (UniProt P51665).
T3 sequence (whole entry): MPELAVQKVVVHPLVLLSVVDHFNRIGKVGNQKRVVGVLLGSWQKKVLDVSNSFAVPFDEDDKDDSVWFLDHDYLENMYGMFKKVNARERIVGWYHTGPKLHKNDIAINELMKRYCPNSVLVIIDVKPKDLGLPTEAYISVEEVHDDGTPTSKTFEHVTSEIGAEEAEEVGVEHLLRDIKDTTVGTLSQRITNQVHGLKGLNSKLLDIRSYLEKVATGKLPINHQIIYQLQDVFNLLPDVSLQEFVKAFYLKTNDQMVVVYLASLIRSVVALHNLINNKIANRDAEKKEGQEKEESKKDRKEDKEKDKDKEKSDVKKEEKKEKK
In short, it runs like this:
as §1

In another assay the target is UCHL1 (UniProt P09936). In a few lines:
as §1

A further assay concerns the target T4, UCHL3 (UniProt P15374).
T4 sequence (whole entry): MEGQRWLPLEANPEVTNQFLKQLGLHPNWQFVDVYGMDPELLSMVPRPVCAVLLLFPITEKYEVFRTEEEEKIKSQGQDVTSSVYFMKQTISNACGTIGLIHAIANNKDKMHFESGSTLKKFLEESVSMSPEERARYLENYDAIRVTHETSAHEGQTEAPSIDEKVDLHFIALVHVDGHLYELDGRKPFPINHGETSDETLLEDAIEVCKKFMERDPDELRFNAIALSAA
In short, it runs like this:
as §1

In another assay the target is T5, UCHL5 (UniProt Q9Y5K5).
T5 sequence (whole entry): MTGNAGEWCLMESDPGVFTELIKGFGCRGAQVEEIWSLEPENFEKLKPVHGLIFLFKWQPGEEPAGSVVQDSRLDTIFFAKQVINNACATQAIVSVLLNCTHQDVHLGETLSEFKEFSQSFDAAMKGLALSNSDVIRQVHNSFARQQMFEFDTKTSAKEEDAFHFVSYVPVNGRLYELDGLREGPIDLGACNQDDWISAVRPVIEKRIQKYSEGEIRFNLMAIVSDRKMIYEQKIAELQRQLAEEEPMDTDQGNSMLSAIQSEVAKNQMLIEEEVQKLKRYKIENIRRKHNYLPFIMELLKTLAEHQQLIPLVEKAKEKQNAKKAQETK
In a few lines: as §1

Another assay deals with USP10 (UniProt Q14694). In short, it runs like this:
as §1

Another assay has as its target T6, USP15 (UniProt Q9Y4E8).
T6 sequence (whole entry): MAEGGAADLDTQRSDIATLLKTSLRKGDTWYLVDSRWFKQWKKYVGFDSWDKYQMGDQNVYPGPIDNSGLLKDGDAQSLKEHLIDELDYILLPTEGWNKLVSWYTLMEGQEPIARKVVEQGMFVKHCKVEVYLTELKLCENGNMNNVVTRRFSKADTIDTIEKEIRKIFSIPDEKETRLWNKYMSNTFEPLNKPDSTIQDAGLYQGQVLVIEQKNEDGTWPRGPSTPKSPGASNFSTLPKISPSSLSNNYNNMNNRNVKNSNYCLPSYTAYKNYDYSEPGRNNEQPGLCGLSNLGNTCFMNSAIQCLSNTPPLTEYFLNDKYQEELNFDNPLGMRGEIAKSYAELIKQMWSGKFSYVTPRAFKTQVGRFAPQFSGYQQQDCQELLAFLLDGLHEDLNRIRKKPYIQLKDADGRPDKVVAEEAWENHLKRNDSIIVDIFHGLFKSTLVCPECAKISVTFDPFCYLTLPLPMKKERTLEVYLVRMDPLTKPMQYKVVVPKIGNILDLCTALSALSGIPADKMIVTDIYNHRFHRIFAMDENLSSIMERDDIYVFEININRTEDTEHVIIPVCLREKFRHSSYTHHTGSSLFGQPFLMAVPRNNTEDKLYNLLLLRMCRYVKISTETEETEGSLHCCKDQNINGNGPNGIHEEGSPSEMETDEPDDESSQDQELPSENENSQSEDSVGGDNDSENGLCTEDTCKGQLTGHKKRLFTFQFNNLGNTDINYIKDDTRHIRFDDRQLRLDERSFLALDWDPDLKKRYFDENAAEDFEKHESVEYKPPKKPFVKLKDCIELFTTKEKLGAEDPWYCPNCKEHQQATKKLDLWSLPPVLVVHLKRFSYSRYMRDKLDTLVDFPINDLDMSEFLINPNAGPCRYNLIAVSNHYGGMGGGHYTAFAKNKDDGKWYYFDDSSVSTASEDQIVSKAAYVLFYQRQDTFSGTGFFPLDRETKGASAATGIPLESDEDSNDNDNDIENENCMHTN
In short, it runs like this:
as §1

Unmarked numbers belong to inactive results.

USP10, sequence (Q14694 whole entry): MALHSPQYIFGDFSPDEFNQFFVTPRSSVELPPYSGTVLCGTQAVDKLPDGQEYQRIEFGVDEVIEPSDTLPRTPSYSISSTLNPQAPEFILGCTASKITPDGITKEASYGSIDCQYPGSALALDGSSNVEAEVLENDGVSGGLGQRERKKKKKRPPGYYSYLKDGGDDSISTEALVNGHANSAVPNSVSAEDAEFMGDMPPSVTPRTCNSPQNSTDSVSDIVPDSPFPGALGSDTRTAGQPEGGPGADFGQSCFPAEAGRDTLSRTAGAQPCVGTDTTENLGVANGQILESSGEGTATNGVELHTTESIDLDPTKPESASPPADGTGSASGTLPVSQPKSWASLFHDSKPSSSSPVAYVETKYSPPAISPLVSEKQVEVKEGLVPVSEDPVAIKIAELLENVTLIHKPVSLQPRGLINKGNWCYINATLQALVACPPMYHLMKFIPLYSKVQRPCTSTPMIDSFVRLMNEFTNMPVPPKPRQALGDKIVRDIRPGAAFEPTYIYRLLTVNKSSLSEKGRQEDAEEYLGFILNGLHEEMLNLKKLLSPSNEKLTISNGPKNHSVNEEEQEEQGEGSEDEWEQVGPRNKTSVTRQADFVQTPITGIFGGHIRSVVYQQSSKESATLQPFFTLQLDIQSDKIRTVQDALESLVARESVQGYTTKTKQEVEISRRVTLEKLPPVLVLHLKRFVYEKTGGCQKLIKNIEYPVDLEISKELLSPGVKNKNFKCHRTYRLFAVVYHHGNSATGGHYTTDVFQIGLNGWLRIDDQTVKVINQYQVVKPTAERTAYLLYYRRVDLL
UCHL1, sequence (P09936 whole entry, looked up): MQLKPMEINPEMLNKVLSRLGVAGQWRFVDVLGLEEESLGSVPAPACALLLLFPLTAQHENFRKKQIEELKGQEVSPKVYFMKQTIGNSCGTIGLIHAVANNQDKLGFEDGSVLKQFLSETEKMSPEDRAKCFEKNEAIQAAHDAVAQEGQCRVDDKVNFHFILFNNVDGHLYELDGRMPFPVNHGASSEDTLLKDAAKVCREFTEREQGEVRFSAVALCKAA

For `Cc1cccc(C(CNC(=O)CCl)N2CCOCC2)c1.Cl` (centres undefined), the “log2 ratio of Biotin-Ahx-Ub-VS probe labelling” value with OTUD6B was -0.0947; with OTUD7B, -0.255; with PRPF8 it was -0.0193; with PSMD7 it was -0.183; with UCHL1 it was -1.07 (active); with UCHL3 it was 0.278. The “log2 ratio of Biotin-Ahx-Ub-VS probe labelling” value is -0.182 in the assay with UCHL5, -0.0807 with USP10 and -0.0506 with USP15.
